Holding throughout (assay): DAPPL (digital affinity profiling via proximity ligation, sequencing); 10 mM Tris-HCl pH 7.5, 50 mM NaCl, 1 mM DTT, 4% glycerol, room temperature, 30 min; GST-TFs on glutathione beads, 16-mer random dsDNA library, 0.1% formaldehyde crosslink after washing; high values mean tight binding
Assay [1] deals with T1, FLI1 (Homo sapiens, UniProt Q01543 1-452).
T1 sequence: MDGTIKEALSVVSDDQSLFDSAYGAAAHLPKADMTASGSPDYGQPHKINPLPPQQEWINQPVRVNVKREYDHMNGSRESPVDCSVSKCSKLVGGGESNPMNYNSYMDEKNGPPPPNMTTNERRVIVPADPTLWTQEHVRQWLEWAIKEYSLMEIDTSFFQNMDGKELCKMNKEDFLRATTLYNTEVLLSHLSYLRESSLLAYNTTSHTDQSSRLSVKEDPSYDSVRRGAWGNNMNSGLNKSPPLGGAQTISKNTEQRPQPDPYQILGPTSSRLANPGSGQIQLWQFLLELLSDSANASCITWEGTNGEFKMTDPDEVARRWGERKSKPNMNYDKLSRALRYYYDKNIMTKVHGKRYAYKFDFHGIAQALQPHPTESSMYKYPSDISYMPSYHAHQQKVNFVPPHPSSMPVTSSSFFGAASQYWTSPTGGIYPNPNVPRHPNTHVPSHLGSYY
The conditions noted are these: protein: recombinant; tags: N-terminal GST; dsDNA, one strand shown. Put shortly: (§1)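 After expression in yeast as GST fusions, human transcription factors were bound to glutathione beads, DNA-barcoded and mixed with a tag-only sample. The pools were incubated with 200 nmole of a 16-mer random double-stranded DNA library in Tris/NaCl/DTT/glycerol buffer (30 min, room temperature), washed and crosslinked with 0.1% formaldehyde. Proximity ligation with BsaI/T4 ligase ran for 1 h at 37 °C, before PCR amplification and sequencing on an Illumina NextSeq500. Binding signal is a hexamer's read frequency for a factor divided by its frequency for the tag-only sample.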

The target in assay [2] is T2, ELK1 (Homo sapiens, UniProt P19419 1-428).
T2 sequence: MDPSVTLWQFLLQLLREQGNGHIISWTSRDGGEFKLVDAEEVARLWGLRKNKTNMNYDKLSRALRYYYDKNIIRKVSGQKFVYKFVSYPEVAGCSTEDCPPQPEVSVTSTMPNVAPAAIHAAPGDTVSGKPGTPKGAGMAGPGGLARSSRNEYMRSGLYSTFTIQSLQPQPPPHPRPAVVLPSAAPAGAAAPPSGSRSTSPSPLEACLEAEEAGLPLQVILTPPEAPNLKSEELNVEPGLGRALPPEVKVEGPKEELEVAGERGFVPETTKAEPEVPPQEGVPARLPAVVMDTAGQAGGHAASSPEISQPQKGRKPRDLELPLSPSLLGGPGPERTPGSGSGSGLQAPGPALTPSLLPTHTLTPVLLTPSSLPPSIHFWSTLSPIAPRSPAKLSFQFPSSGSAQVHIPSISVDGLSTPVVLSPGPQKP
Conditions: protein: recombinant; tags: N-terminal GST; dsDNA, one strand shown. Put shortly:
as §1

Assay [3] concerns the target T3, GABPA (Homo sapiens, UniProt Q06546 1-454).
T3 sequence: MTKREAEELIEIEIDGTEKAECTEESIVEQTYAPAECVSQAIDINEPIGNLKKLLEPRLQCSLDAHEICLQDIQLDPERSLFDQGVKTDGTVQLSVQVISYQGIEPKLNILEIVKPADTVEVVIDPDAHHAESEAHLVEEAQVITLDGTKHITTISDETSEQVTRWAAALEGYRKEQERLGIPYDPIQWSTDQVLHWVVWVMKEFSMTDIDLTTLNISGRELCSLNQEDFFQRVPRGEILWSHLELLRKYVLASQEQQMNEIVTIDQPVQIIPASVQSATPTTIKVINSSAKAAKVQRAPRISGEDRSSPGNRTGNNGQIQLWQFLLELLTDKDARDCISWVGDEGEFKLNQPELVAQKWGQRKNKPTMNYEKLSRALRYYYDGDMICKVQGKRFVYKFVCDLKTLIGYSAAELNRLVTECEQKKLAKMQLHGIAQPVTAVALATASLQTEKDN
Conditions: protein: recombinant; tags: N-terminal GST; dsDNA, one strand shown. The essentials: as §1

In assay [4] the target is T4, ERG (Homo sapiens, UniProt P11308 1-479).
T4 sequence: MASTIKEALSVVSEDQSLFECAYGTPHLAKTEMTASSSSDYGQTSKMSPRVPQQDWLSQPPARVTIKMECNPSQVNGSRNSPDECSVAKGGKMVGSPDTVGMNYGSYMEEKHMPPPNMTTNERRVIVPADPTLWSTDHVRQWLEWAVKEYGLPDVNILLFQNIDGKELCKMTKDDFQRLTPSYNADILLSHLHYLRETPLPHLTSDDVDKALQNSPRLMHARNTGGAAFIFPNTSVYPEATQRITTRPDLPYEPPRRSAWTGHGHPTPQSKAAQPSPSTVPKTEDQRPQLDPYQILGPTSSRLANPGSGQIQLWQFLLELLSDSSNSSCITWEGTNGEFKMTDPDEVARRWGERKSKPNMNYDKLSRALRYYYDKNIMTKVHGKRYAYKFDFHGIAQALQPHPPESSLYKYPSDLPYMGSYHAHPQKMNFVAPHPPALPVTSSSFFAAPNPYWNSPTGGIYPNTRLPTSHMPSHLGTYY
Conditions: protein: recombinant; tags: N-terminal GST; dsDNA, one strand shown. Put shortly:
as §1

Assay [5] has as its target ELF1 (Homo sapiens, UniProt P32519 1-619). The conditions noted are these: protein: recombinant; tags: N-terminal GST; dsDNA, one strand shown. Put shortly:
as §1

Assay [6] addresses T5, EHF (Homo sapiens, UniProt Q9NZC4 1-300).
T5 sequence: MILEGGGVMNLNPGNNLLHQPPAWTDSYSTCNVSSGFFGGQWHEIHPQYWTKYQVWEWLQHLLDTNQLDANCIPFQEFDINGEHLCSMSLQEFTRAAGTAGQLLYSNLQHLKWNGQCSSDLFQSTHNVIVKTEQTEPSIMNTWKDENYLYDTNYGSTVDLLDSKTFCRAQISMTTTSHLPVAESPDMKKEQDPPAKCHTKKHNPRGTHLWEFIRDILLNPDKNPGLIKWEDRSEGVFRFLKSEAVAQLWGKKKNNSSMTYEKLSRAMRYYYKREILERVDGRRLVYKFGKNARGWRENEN
The conditions noted are these: protein: recombinant; tags: N-terminal GST; dsDNA, one strand shown. Put shortly: as §1

Assay [7] has as its target SPI1 (Homo sapiens, UniProt P17947 1-270). The conditions noted are these: protein: recombinant; tags: N-terminal GST; dsDNA, one strand shown. The essentials:
as §1

The target of assay [8] is SPIB (Homo sapiens, UniProt Q01892 1-262). The conditions noted are these: protein: recombinant; tags: N-terminal GST; dsDNA, one strand shown. The essentials:
as §1

The target of assay [9] is T6, ELK3 (Homo sapiens, UniProt P41970 1-407).
T6 sequence: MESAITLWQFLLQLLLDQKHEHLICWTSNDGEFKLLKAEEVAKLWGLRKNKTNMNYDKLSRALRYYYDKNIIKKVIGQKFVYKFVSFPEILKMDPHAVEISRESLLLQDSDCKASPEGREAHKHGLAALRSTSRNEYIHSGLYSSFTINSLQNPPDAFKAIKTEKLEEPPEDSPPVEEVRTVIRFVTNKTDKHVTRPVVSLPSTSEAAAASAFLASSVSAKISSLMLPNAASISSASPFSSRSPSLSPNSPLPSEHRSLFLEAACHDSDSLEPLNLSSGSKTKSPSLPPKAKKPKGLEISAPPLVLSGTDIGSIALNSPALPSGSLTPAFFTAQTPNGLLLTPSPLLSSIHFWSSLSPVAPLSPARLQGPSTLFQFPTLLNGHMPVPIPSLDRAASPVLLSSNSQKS
Conditions: protein: recombinant; tags: N-terminal GST; dsDNA, one strand shown. The essentials: as §1

In assay [10] the target is T7, FEV (Homo sapiens, UniProt Q99581 1-238).
T7 sequence: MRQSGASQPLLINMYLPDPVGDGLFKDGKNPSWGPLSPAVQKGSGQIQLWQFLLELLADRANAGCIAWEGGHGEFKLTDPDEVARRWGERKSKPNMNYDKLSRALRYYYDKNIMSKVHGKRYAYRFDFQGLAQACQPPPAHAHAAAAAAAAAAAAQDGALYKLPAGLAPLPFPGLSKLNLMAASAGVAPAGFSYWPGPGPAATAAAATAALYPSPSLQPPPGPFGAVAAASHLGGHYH
Conditions: protein: recombinant; tags: N-terminal GST; dsDNA, one strand shown. The essentials:
as §1

In assay [11] the target is ETV5 (Homo sapiens, UniProt P41161 1-510). The conditions noted are these: protein: recombinant; tags: N-terminal GST; dsDNA, one strand shown. The essentials:
as §1

Assay [12] concerns the target HSF1 (Homo sapiens, UniProt Q00613 1-529). Conditions: protein: recombinant; tags: N-terminal GST; chain copies: 3; dsDNA, one strand shown. The essentials: as §1
For assay [13], the target named is T8, SPIC (Homo sapiens, UniProt Q8N5J4 1-248).
T8 sequence: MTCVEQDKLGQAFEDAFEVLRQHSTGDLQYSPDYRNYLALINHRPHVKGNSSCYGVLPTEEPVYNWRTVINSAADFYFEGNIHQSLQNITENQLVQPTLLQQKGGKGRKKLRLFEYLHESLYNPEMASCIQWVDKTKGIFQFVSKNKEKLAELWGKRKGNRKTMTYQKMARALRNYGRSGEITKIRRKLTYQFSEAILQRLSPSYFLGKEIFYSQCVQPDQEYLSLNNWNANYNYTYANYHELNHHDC
The conditions noted are these: protein: recombinant; tags: N-terminal GST; dsDNA, one strand shown. The essentials:
as §1

For assay [14], the target named is ELF4 (Homo sapiens, UniProt Q99607 1-663). The conditions noted are these: protein: recombinant; tags: N-terminal GST; dsDNA, one strand shown. Put shortly:
as §1

The target of assay [15] is T9, ELK4 (Homo sapiens, UniProt P28324-2 1-405).
T9 sequence: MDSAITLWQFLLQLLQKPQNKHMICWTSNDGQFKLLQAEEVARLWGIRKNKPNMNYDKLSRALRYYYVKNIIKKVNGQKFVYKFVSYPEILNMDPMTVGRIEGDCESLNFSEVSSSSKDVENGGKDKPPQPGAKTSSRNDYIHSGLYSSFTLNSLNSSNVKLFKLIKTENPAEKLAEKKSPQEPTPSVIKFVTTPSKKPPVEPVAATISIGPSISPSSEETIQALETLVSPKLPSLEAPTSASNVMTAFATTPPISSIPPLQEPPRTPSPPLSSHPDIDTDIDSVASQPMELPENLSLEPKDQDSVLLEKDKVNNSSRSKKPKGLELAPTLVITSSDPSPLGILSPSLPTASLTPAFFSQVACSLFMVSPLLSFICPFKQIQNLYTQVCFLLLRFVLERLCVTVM
The conditions noted are these: protein: recombinant; tags: N-terminal GST; dsDNA, one strand shown. The essentials: as §1

Assay [16] addresses T10, ETV2 (Homo sapiens, UniProt O00321 1-342).
T10 sequence: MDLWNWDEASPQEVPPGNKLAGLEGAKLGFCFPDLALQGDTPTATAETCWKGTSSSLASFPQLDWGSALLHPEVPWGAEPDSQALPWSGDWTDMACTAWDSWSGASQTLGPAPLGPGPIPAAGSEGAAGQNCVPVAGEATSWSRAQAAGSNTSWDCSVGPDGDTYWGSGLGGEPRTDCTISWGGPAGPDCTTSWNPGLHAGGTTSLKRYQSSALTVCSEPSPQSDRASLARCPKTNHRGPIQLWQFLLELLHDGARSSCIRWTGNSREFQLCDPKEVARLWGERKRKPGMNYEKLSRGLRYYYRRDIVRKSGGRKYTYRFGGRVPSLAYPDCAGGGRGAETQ
Conditions: protein: recombinant; tags: N-terminal GST; dsDNA, one strand shown. The essentials:
as §1

Assay [17] addresses T11, ELF3 (Homo sapiens, UniProt P78545 1-371).
T11 sequence: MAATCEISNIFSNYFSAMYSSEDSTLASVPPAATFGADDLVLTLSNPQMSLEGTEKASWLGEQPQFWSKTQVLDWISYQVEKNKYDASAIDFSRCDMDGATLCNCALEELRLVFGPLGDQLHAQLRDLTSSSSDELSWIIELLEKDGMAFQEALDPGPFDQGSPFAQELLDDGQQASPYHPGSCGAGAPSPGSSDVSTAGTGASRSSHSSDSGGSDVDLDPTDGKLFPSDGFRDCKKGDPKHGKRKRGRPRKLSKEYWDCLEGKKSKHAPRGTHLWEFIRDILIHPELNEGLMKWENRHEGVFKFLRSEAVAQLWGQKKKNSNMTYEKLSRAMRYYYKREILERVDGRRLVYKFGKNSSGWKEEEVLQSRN
Conditions: protein: recombinant; tags: N-terminal GST; dsDNA, one strand shown. The essentials:
as §1

In assay [18] the target is ETV1 (Homo sapiens, UniProt P50549 1-477). The conditions noted are these: protein: recombinant; tags: N-terminal GST; dsDNA, one strand shown. Put shortly:
as §1

Sequence of ETV1 (P50549 whole entry): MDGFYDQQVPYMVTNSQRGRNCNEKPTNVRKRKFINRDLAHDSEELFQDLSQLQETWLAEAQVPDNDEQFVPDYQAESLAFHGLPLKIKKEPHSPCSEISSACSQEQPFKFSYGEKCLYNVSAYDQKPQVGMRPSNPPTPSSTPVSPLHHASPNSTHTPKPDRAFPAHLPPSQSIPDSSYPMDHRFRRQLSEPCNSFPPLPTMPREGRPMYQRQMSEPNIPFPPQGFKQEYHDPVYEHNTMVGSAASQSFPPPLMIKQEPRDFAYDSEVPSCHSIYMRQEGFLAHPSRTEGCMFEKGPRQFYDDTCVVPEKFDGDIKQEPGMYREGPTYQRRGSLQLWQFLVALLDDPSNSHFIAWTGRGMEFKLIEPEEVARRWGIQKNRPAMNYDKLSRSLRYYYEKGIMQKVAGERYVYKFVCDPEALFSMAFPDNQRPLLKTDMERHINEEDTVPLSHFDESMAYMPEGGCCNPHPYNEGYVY
Sequence of ELF1 (P32519 whole entry): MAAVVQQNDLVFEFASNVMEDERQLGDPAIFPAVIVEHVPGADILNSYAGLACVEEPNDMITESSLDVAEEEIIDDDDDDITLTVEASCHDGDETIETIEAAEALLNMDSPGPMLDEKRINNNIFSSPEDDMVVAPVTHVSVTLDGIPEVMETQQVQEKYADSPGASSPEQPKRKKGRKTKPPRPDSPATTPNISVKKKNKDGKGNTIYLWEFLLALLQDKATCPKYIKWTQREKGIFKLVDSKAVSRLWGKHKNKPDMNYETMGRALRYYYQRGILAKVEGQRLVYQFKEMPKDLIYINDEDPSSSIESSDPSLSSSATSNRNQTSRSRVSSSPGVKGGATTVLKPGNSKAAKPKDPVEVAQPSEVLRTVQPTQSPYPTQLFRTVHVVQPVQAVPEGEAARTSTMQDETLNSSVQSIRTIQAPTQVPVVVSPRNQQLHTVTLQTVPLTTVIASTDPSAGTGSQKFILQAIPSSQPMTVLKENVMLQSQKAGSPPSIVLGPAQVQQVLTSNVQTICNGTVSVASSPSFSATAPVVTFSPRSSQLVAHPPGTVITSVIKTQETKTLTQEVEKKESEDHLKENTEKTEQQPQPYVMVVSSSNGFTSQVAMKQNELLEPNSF
Sequence of HSF1 (Q00613 whole entry): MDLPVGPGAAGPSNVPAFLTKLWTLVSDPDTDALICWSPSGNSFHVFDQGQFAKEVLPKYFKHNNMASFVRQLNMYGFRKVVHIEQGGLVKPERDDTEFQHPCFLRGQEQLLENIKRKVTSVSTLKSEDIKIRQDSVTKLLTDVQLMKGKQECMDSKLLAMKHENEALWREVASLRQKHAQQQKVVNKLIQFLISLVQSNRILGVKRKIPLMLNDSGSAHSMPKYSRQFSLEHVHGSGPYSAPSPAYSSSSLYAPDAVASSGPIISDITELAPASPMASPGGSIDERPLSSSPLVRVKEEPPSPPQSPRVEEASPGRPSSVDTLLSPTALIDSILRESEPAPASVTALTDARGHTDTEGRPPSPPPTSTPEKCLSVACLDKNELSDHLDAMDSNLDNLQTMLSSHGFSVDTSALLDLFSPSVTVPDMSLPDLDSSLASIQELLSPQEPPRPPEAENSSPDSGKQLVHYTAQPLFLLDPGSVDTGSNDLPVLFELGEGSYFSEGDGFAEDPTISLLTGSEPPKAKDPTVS
Sequence of SPIB (Q01892 whole entry): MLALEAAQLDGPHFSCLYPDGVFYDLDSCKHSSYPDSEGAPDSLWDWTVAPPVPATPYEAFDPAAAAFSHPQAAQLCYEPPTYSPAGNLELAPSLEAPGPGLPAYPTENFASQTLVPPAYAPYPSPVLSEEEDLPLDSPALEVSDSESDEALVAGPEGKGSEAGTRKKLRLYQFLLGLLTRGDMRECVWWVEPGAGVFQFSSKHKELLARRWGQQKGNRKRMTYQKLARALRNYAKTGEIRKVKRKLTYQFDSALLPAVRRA
Sequence of ELF4 (Q99607 whole entry): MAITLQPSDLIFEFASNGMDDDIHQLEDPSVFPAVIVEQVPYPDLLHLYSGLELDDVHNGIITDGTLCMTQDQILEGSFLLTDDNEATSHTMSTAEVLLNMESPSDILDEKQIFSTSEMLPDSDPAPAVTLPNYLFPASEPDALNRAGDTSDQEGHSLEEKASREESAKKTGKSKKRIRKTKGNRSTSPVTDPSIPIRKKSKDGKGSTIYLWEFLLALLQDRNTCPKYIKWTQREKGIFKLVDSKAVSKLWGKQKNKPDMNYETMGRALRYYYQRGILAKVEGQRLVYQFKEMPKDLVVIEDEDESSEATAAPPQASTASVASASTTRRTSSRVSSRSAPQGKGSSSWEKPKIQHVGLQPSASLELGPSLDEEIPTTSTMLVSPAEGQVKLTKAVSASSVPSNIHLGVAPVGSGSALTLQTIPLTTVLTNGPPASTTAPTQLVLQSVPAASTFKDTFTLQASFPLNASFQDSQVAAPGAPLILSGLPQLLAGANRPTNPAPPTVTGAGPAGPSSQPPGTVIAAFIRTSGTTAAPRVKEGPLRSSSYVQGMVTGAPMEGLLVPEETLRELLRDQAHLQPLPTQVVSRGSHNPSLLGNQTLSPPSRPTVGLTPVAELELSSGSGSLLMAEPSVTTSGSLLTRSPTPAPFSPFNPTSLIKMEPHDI
Sequence of ETV5 (P41161 whole entry): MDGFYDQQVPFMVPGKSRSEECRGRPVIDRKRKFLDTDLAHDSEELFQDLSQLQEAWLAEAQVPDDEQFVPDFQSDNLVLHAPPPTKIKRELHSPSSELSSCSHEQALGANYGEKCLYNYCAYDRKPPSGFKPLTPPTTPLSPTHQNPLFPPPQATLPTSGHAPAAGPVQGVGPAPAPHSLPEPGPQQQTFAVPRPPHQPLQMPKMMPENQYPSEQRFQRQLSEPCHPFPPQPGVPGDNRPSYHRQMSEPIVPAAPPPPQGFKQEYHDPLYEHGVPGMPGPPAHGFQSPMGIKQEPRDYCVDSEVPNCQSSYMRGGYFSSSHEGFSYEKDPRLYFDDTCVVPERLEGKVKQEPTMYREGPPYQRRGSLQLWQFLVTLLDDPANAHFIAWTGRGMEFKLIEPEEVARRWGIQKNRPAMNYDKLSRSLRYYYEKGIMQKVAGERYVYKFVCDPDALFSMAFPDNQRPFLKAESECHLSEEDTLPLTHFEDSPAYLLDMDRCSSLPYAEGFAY

As for CGATAC, the binding signal in assay [1] was 1.19 fold enrichment (6-mer frequency, TF over GST control); in [2] it was 1.19 fold enrichment (6-mer frequency, TF over GST control); in [3], 1.27 fold enrichment (6-mer frequency, TF over GST control); in [4], 1.18 fold enrichment (6-mer frequency, TF over GST control); in [5], 1.19 fold enrichment (6-mer frequency, TF over GST control); in [6], 1.2 fold enrichment (6-mer frequency, TF over GST control). Further, the binding signal in assay [7] is 1.15 fold enrichment (6-mer frequency, TF over GST control); in assay [8] it was 1.06 fold enrichment (6-mer frequency, TF over GST control); in [9], 1.14 fold enrichment (6-mer frequency, TF over GST control); in assay [10], 1.14 fold enrichment (6-mer frequency, TF over GST control); in assay [11], 1.13 fold enrichment (6-mer frequency, TF over GST control); in [12], 1.01 fold enrichment (6-mer frequency, TF over GST control). Further, the binding signal in assay [13] is 1.34 fold enrichment (6-mer frequency, TF over GST control); in assay [14], 1.25 fold enrichment (6-mer frequency, TF over GST control); in [15], 1.15 fold enrichment (6-mer frequency, TF over GST control); in assay [16], 1.18 fold enrichment (6-mer frequency, TF over GST control); in [17] it was 1.14 fold enrichment (6-mer frequency, TF over GST control); in [18] it was 1.13 fold enrichment (6-mer frequency, TF over GST control).
